Pf growth 96h = inhibits malaria parasite growth, 96 h | P. falciparum luciferase reporter growth, 96 h | Potency, µM (highest dose often 28.7 µM), most hits filed as inhibitors | 320,000 tested, 6.9% active | AID 504834
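Delayed-death screen, second-generation endpoint: infected erythrocytes, 2% hematocrit, 0.05% parasitemia final; 96 hours at 37 C, 5% CO2; luciferase detection reagent; luminescence decrease equals reduced growth.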
HCV inh = inhibitors of hepatitis C virus infection | Huh7.5.1 HCVcc-Cre infection, luciferase reporter, 44 h | Potency, µM (top dose mostly 41.8 µM), most hits filed as inhibitors | 340,000 tested, 3.4% active | AID 651820
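Cells (1,000/well) were plated 4 h before compound, then infected with HCVcc-Cre virus (~0.5 moi). After 44 h further culture, infection was read as luciferase luminescence following a 15 min substrate incubation at room temperature.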
HCMV inh = blocks human cytomegalovirus replication | AID 1259415 | HFF cells, HCMV-luciferase reporter, 72 h; stronger effect = lower value | 410,000 tested, 4.5% active | activity change, negative = inhibition, % at 57.5 µM; in the data active = activity change below about -60%; inconclusive = no clear call, values can overlap the other calls; inactive = above about -39%
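Two compound doses tested in HFFs infected with HCMV-luciferase, MOI 1 PFU/cell, 72 h at 37C. Lysate luminescence read with OneGlo; data normalized against buffer-only and 10uM Salinomycin inhibitor controls.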
Pf growth 48h = inhibits P. falciparum growth in the first generation, 48 h | 310,000 tested, 5.9% active | P. falciparum luciferase growth in erythrocytes, 48 h | Potency, µM (top dose mostly 28.7 µM), usual class: inhibitors | AID 504832
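Parasite viability was followed by luminescence of a genomically integrated firefly luciferase. Cultures held 0.1% parasitemia at 2% hematocrit (final), incubated under 5% CO2 at 37 C.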
Hits are given with their value; - = inactive; ? = inconclusive; . = not tested or not shown; [ ] = dose if it differs, or a comment. Most compounds without a hit are left out; they make up all but 13% or so of the library. Unless noted, calls follow the shape of the dose curve; as a rule, active = well fitted inhibition curve with a large enough effect; inconclusive = small, poorly fitted or top-dose-only effect, or another doubt; inactive = no such curve, though single readings can be large or run the other way.

SMILES	Pf growth 96h	HCV inh	HCMV inh	Pf growth 48h
Cc1cc(C)cc(NC(=O)CCn2cnc3ccccc3c2=O)c1	.	.	-	.
Cc1cccc(N2CCN(C(=O)C3CCN(S(=O)(=O)c4c(C)noc4/C=C/c4ccccc4F)CC3)CC2C)c1 (configuration not stated)	.	.	-	.
CCOC(=O)C(Cc1ccccc1)(Nc1ccc(OC)cc1)C(O)c1ccc([N+](=O)[O-])cc1 (configuration not stated)	.	.	-	.
Cc1cc(OCCn2cc(C(=O)c3cccs3)c3ccccc32)ccc1Cl	.	.	-	.
Cc1ccc(C(=O)O/N=C(\c2ccccc2)c2ccncc2)cc1	?	-	-	-
O=C(NCc1ccc(F)cc1)C1CCN(c2ncnc3c2nc2n3CCCCC2)CC1	.	.	-	.
OC(COc1ccc2c(c1)CCC2)CN1CCN(c2ccccc2F)CC1 (configuration not stated)	.	?	-	?
O=C(Nc1nc(-c2ccc(S(=O)(=O)N3CCCC3)cc2)cs1)C1COc2ccccc2O1 (configuration not stated)	-	2.2µM	?	9.3µM
CSc1sc(C)cc1C=O	?	-	-	-
COCCCn1c(=N)c(S(=O)(=O)c2ccccc2)cc2c(=O)n3cccc(C)c3nc21	.	.	-	.
COc1ccc(C(=O)N(Cc2ccccc2)c2cccc(C)c2)cc1S(=O)(=O)N1CCOCC1	5.2µM	-	-	10µM
COc1ccc(C(=O)N(Cc2sccc2C)C2CCS(=O)(=O)C2)cc1Cl (configuration not stated)	.	.	-	.
CCc1ccc(NC(=O)CSc2nc3c([nH]c4ccccc43)c(=O)n2C)cc1	.	.	-	.
COc1ccc(C(=O)C[n+]2ccc3c(c2)nc(-c2ccccc2)n3C)cc1	-	-	-90.8	2.33µM
Cc1ccc(-c2noc(-c3ccccc3NC(=O)C3CC(=O)N(c4ccc(C)cc4)C3)n2)cc1 (configuration not stated)	.	.	-	.
COc1ccccc1NC(=O)Cn1nc2c3cc(F)ccc3n(Cc3cccc(C)c3)cc-2c1=O	.	.	-	.
COc1ccc(N(CC(=O)N/N=C/c2cccc(OC)c2OC)S(=O)(=O)c2ccccc2)cc1	?	?	-	?
COCCn1c(SCC(=O)N2CCCCC2)nc2c([nH]c3ccccc32)c1=O	?	-	-	12µM
CCC(=O)Nc1nnc(S(=O)(=O)N(CC)c2ccc(Cl)cc2)s1	-	-	-67	-
C#CCOCCOCCOCCNc1nc(N2CCN(C(=O)CCCCCCCCCCNC(=O)Cn3cc(C[C@@H](C)O)nn3)CC2)nc(N2CCN(C(=O)CCCCCCCCCCNC(=O)[C@@H]([C@H](C)O)n3cc(C)nn3)CC2)n1	0.083µM	?	.	0.074µM
CCn1c(SCC(=O)OC)nc2sc3c(c2c1=O)CCC3	-	?	-	-
COc1cc(OC)c(C2Nc3ccccc3NC3=C2C(=O)CC(C)(C)C3)cc1OC (configuration not stated)	?	-	-	-
CCOCCc1nn2c(=O)cc(COC(=O)COc3ccccc3Cl)nc2s1	.	.	-	.
COc1ccc(/C=C(\C#N)c2nc3ccccc3c(=O)[nH]2)cc1OC	.	.	-	.
COc1ccc2cc([C@H](C)C(=O)N(C)Cc3ccccc3N3CCCC3)ccc2c1	3.7µM	10µM	-	?
SMILES	Pf growth 96h	HCV inh	HCMV inh	Pf growth 48h
COC(=O)c1ccc2c(=O)n(CC3CCCO3)c(SCC(=O)Nc3ccccc3Cl)nc2c1 (configuration not stated)	10µM	-	-	.
COc1cccc(C(=O)OCCN2CCCCC2)c1	-	-	-100	-
COc1ccc(S(=O)(=O)N(C)c2ccc(C(=O)NCCC(C)C)cc2)cc1	.	-	-	-
O=C(O)/C=C\c1cc2c(cc1[N+](=O)[O-])OCO2	-	-	-	-
COc1ccc(CN(C)C(C)C(=O)Nc2ccc(S(=O)(=O)N3CCOCC3)cc2)c(OC)c1 (configuration not stated)	?	-	-	?
Cc1ccn2c(=O)cc(CSc3nnc(NC(=O)c4ccccc4Cl)s3)nc2c1	.	.	-	.
COc1ccc(OC)c2sc(NC(=O)C3=COCCO3)nc12	-	11.2µM	-	.
COc1cccc(C(=O)N/N=C(/c2ccccc2)c2ccccn2)c1	?	?	-102	9.3µM
COc1ccc(-n2c(C)c3c(OC)cccc(=O)c3c2C)cc1	10.4µM	-	-	?
O=C(CNC(=O)c1ccccc1O)N/N=C/c1cc(Br)ccc1OC(=O)/C=C/c1ccco1	8.28µM	?	-74.0	?
COc1cccc(C2(O)CC(C(F)(F)F)=NN2C(=O)c2ccccn2)c1 (configuration not stated)	0.52µM	-	-	-
Cc1c2c(=O)n(-c3nc4ccccc4s3)nc-2cc(O)n1Cc1ccccc1	2.9µM	-	.	2.9µM
CN=C(c1ccco1)n1c(=S)nc(-c2ccco2)n(C)c1=S	-	11µM	-	-
OCCN(CCO)c1nc(N2CCCCC2)c2nc(N(CCO)CCO)nc(N3CCCCC3)c2n1	3.3µM	.	-	2.1µM
CC(C)CCn1c(SCc2cccc(F)c2)nc2ccsc2c1=O	.	.	-	.
CCN(CC)S(=O)(=O)c1cccc(NC(=O)/C=C/c2cccc([N+](=O)[O-])c2)c1	-	6.3µM	-85	-
Cc1ccc(NC(=O)CSc2nnc(C)n3c2cc2sccc23)c(C)c1	.	.	-	.
CCC(CC)C(=O)Nc1cccc(C(=O)Nc2ccc(S(=O)(=O)Nc3ccc(C)cc3)cc2)c1	?	15.8µM	-97.4	?
O=C(N[C@H]1CC[C@@]23CCCN2C(=O)CCC[C@H]3[C@H]1Cc1ccccc1)c1ccc(C(F)(F)F)cc1	.	.	-	.
Cn1cc(C(=O)NCCc2ccc(Cl)cc2)c(=O)c2cc(S(=O)(=O)N3CCCCC3)ccc21	.	.	-	.
CN1CCN(c2ccc(C(N)=O)cc2N)CC1	-	-	-	-
Cc1ccc(SCC(=O)OCC(=O)N(CC(C)C)c2c(N)n(Cc3ccccc3)c(=O)[nH]c2=O)c(C)c1	-	10µM	-	-
O=C(O)c1ccc(S(=O)(=O)N[C@H](Cc2ccc([N+](=O)[O-])cc2)C(=O)O)cc1	-	.	.	-
Cc1ccc(N(CC(=O)NCc2ccco2)S(=O)(=O)c2ccccc2)cc1	-	-	-	13µM
Cc1c(NC(=O)Nc2cccs2)cccc1[N+](=O)[O-]	-	?	-72	-
SMILES	Pf growth 96h	HCV inh	HCMV inh	Pf growth 48h
COc1ccc(N(CC(=O)Nc2ccc(OC)c(OC)c2)S(=O)(=O)c2ccccc2)cc1Cl	?	13µM	-	?
CCn1nc([N+](=O)[O-])c(C(C#N)c2nc3cc(C(F)(F)F)ccc3s2)c(Cl)c1=O (configuration not stated)	-	11.2µM	?	.
O=C(NC1=NCCS1)Nc1ccccc1	-	-	-	-
Cn1cc(C(=O)NCCc2ccccc2)c(=O)c2cc(S(=O)(=O)N3CCCCCC3)ccc21	.	.	-	.
CCCC(C(=O)Nc1ccc(S(=O)(=O)N2CCCC2)cc1)c1ccccc1 (configuration not stated)	?	-	-	10µM
COc1cccc(C(C[N+](=O)[O-])c2c(C)[nH]n(-c3ccccc3)c2=O)c1 (configuration not stated)	-	-	-	-
CCCC/C(O)=C/c1nc2ccccc2[nH]c1=O	-	-	-79	-
CCOC(=O)c1c(C)n(C)c2ccc(O)c(CN(C)C)c12	-	-	?	-
CCn1c(SCc2ccc(C)cc2)nnc1C1CCN(S(=O)(=O)c2ccc(OC)cc2)CC1	4.15µM	?	-	11.7µM
